This is a sample that favours compounds with a hit; in the whole collection about 1.2% have one here.
GALK inhibitor: qHTS Assay for Inhibitors of Human Galactokinase (GALK); Purified GALK, Kinase-Glo residual ATP luminescence; P51570; Potency, µM (highest dose often 57.5 µM), for the others: at the highest dose activity change, negative = inhibition, actives largely listed as inhibitors; 270,000 compounds, 0.007% hits; also: potency is read from the fitted curve at half-maximal effect
Target sequence (P51570 whole entry, looked up): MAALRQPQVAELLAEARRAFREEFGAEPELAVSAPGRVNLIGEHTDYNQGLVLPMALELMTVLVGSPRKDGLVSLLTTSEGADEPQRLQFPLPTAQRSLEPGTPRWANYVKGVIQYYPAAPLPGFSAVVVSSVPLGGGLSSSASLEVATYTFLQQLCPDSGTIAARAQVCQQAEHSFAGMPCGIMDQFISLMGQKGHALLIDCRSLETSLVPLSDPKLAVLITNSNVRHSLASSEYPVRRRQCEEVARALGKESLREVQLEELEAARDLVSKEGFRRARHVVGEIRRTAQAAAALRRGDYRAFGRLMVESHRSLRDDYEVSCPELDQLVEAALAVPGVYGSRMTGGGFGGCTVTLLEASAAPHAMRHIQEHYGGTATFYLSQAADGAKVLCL
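Galactose (100 uM) and ATP (35 uM) were turned over by 5 nM GALK for 1 h at RT. Kinase-Glo Plus then converted the remaining ATP into a luminescent signal.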
PKM2 act: qHTS Assay for Activators of Human Muscle isoform 2 Pyruvate Kinase; Pyruvate kinase PKM (Homo sapiens), P14618; purified PKM2, Kinase-Glo ATP luminescence, activation; response scale: 0% is enzyme alone, no compound; Potency, µM (titrated, usually from 57.5 µM), for the others: at the top dose activation, actives largely listed as activators; 260,000 compounds, 0.34% hits; AID 1631, 2009; also: potency is read from the fitted curve at half-maximal effect; nearly all actives have a fitted effect of over 55% in size
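Kinase-Glo luminescence reports ATP generated from ADP (0.1 mM) and PEP (0.5 mM) by purified hPK-M2 after 1 h at room temperature, pH 7.2 imidazole buffer; intermediate enzyme activity allows detecting inhibitors and activators.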
PI4K2A block: qHTS for small molecular inhibitors of PI4K2A. Phosphatidylinositol 4-kinase type 2-alpha (Homo sapiens), Q9BTU6. purified PI4K2A, ADP-Glo luminescence, 1 h; stronger effect = lower value. activity change, negative = inhibition, % at 76.9 µM. 420,000 compounds, 0.13% hits; in the data active = activity change below about -50%; inconclusive = mostly about -30% to -49%;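 also: -100% = wells without enzyme as full effect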
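ADP-Glo luminescence measured ADP generated by PI4K2A enzyme (4 ug/mL before mixing) with 1.2 mM PI substrate (pre-mix) and 300 microM ATP (pre-mix). Tris pH7.5 buffer with MgCl2, Triton X-100; 1 h reaction at ambient temperature.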
rTrxR1 inhibitor: qHTS Assay for Inhibitors of Mammalian Selenoprotein Thioredoxin Reductase 1 (TrxR1): qHTS; recombinant rTrxR1, NADPH fluorescence consumption, selenite substrate; Thioredoxin reductase 1, cytoplasmic (Rattus norvegicus), O89049; Potency, µM (top dose mostly 114 µM), for inactives: at the highest dose activity change, negative = inhibition, hits mostly inhibitors; 390,000 compounds, 1% hits; also: potency is read from the fitted curve at half-maximal effect; nearly all actives have a fitted effect of over 65% in size
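Rat TrxR1 (90 nM in the dispensed reagent) was pre-reduced with 400 uM NADPH for 5 min at room temperature, then incubated with compound for 15 min. After 400 uM selenite was added, NADPH fluorescence (Ex 340/Em 450 nm) was followed for 8 min.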
TrxR1 substrate: qHTS Assay for Substrates of Mammalian Selenoprotein Thioredoxin Reductase 1 (TrxR1): qHTS; purified TrxR1 substrate turnover, NADPH consumption readout; AID 588456, 2011; Thioredoxin reductase 1, cytoplasmic (Rattus norvegicus), O89049; Potency, µM (top dose mostly 114 µM), inactives show at the highest dose activity change, negative = substrate turnover; 390,000 compounds, 0.01% hits; also: potency is read from the fitted curve at half-maximal effect; nearly all actives have a fitted effect of over 50% in size
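Rat TrxR1, dispensed at 90 nM, was prereduced with 400 uM NADPH (final) for 5 min at ~22 deg C, then incubated with compound 15 min before 400 uM selenite. A first-read NADPH fluorescence drop versus no-compound background flagged substrates.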
Starred values were filed as active, the others as inactive; ! = not confirmed by another sample; [ ] = dose if it differs, or a comment. Unless noted, calls follow the shape of the dose curve; as a rule, active = well fitted curve in the direction sought with a large enough effect; inconclusive = small, poorly fitted or top-dose-only effect, or another doubt; inactive = no such curve, though single readings can be large; an effect the other way counts as inactive or inconclusive. Unless noted, % is scaled to controls: 0 for no effect and ±100 for the full control effect.

O=C(CCN1CCC(c2ccccc2)C1)c1ccccc1 (stereo unspecified) was read as GALK inhibitor 1%, PKM2 act -14%, PI4K2A block -11, rTrxR1 inhibitor inconclusive and TrxR1 substrate 6%[2.29 µM].
For Nc1c2c(nc3ccn(Cc4ccccc4)c(=O)c13)CCC2 the results were GALK inhibitor 1%, PKM2 act 14µM*, PI4K2A block -6, rTrxR1 inhibitor -8% and TrxR1 substrate 17%.
`CCOc1ccc2[nH]c(=O)c(C(c3nnnn3Cc3ccco3)N3CCN(C)CC3)cc2c1` (stereo unspecified) gave GALK inhibitor 1µM*, PKM2 act -7%, PI4K2A block 0, rTrxR1 inhibitor 4%[57.1 µM] and TrxR1 substrate 22%[57.1 µM].
`O[C@@H](CNC[C@H](O)[C@H]1CCc2cc(F)ccc2O1)[C@@H]1CCc2cc(F)ccc2O1` gave PI4K2A block 1.
Screening O=C(CCCN1C(=O)c2ccccc2C1=O)OC1CSCC1NC(=O)c1ccccc1 (stereo unspecified) returned GALK inhibitor -1%, PKM2 act 0%, PI4K2A block -1, rTrxR1 inhibitor -1% and TrxR1 substrate -6%.
Screening COc1ccc(NC2=C(Cl)C(=O)N(c3ccccc3)C2=O)c(OC)c1 returned GALK inhibitor -2%, PKM2 act 0%, PI4K2A block 0, rTrxR1 inhibitor 13µM* and TrxR1 substrate 2%.
For O=C(O)CC1=C(O)C(=O)N(c2ccccc2)C1c1ccccc1 (stereo unspecified) the results were GALK inhibitor 0%, PKM2 act -9%, PI4K2A block -13, rTrxR1 inhibitor 45µM* and TrxR1 substrate -8%.
`CCOc1cc(/C=C2\CN(C)C/C(=C\c3ccc(O)c(OCC)c3)C2=O)ccc1O` gave GALK inhibitor -8%, PI4K2A block -3, rTrxR1 inhibitor 56µM* and TrxR1 substrate -16%.
For CNc1ccc(C=C2C=CC=C2)cc1 the results were rTrxR1 inhibitor inconclusive and TrxR1 substrate -6%.
For CSC1=C(C#N)C(c2ccccc2Cl)C2=C(N1)c1ccccc1C2=O (stereo unspecified) the results were PKM2 act 27%, PI4K2A block 3, rTrxR1 inhibitor 50µM* and TrxR1 substrate -6%.
For CC(=O)c1ccc2c(c1)C1C=CCC1C(c1ccc(S(=O)(=O)N3CCOCC3)cc1)N2 (stereo unspecified) the results were GALK inhibitor 0%, PKM2 act 8%, PI4K2A block -20, rTrxR1 inhibitor 50µM* and TrxR1 substrate -9%.
For O=C(CCN1CCCC1)c1cccs1 the results were GALK inhibitor -2%, PKM2 act 8%, PI4K2A block -10, rTrxR1 inhibitor 0.4µM* and TrxR1 substrate 5%[57.1 µM].
`CN(C)CCNC(=S)Nc1cccc(Cl)c1` gave GALK inhibitor -1%, PKM2 act -5%, PI4K2A block -51*, rTrxR1 inhibitor 0% and TrxR1 substrate -1%.
COc1ccc(N(C(=O)CCl)C(C(=O)NCCc2ccccc2)c2cccs2)cc1 (stereo unspecified) was read as GALK inhibitor 1%, PKM2 act 3%, PI4K2A block 47, rTrxR1 inhibitor 11µM* and TrxR1 substrate 1%.
CCn1c(=O)n(CC(=O)N2CCN(C(C)=O)CC2)c(=O)c2ccccc21 was read as PI4K2A block 1.
`Cc1cc(N2CCOCC2)nc2ccc(NC(=S)NC(C)C)cc12` gave GALK inhibitor 2%, PI4K2A block 3, rTrxR1 inhibitor -13% and TrxR1 substrate 11%.
Screening Nc1nnc(SC2CC(=O)N(c3ccccc3)C2=O)s1 (stereo unspecified) returned GALK inhibitor 5%, PKM2 act 2%, PI4K2A block 4, rTrxR1 inhibitor 28µM* and TrxR1 substrate -6%.
Screening Cc1ccccc1S(=O)(=O)Cc1ccc(C(=O)N(C)C2CCCCC2)o1 returned GALK inhibitor -6%, PI4K2A block 10, rTrxR1 inhibitor 56µM* and TrxR1 substrate 4%.
CCOC(=O)/C(=C/c1ccc(OC(=O)c2ccccc2)cc1)C(C)=O was read as PKM2 act 18%, PI4K2A block 7, rTrxR1 inhibitor 14µM* and TrxR1 substrate 0%.
`O=C(Nc1cc(C(=O)N2CCCC2)ccc1N1CCCC1)c1ccccc1F` gave GALK inhibitor -1%, PKM2 act 5%, PI4K2A block 1, rTrxR1 inhibitor 6% and TrxR1 substrate 1%.
CC[C@H]1OC(=O)[C@H](C)[C@@H](O[C@H]2C[C@@](C)(OC)[C@@H](O)[C@H](C)O2)C(C)[C@@H](O[C@@H]2O[C@H](C)C[C@H](N(C)C)[C@H]2O)[C@](C)(O)C[C@@H](C)CN(C)[C@H](C)[C@@H](O)[C@]1(C)O (stereo partly specified) was read as PI4K2A block 0.
For C=CCN1C(=O)N/C(=C/c2ccc(C)o2)C1=O the results were GALK inhibitor 0%, PKM2 act inconclusive, PI4K2A block -5, rTrxR1 inhibitor 50µM* and TrxR1 substrate -9%.
O=C(CCC(=O)N1CCN(c2ccccc2F)CC1)c1ccc(F)cc1 was read as GALK inhibitor 1%, PKM2 act -4%, PI4K2A block 3, rTrxR1 inhibitor 16% and TrxR1 substrate 1%.
`COc1nc(-c2ccccc2)ncc1S(=O)(=O)c1ccccc1` gave GALK inhibitor -3%, PKM2 act 16µM*, PI4K2A block 6, rTrxR1 inhibitor 33% and TrxR1 substrate -2%.
`CCOC(=O)/C=C1\CC(C(=O)OCC)Oc2c(OC)cccc21` (stereo unspecified) gave PI4K2A block -9, rTrxR1 inhibitor 28µM*! and TrxR1 substrate 3%.
CC(=O)Nc1ccc(NC(=O)COC(=O)c2c(C)nn(-c3ccccc3)c2C)cc1 was read as GALK inhibitor -2%, PKM2 act 4%, PI4K2A block 1, rTrxR1 inhibitor -19% and TrxR1 substrate -8%.
O=C1C2C3C=CC(CO)(O3)C2C(=O)N1c1ccccc1-c1ccccc1 (stereo unspecified) was read as GALK inhibitor 0%, PKM2 act 32µM*, PI4K2A block 1, rTrxR1 inhibitor 0.89µM* and TrxR1 substrate 8%.
`COCCOC(=O)N1CCN(/[N+]([O-])=N/Oc2ccc([N+](=O)[O-])cc2[N+](=O)[O-])CC1` gave rTrxR1 inhibitor 8.9µM* and TrxR1 substrate -5%[0.457 µM].
Screening CC1=NN(c2cccc(Cl)c2)C(=O)C1 returned GALK inhibitor 0%, PKM2 act -6%, PI4K2A block -60*, rTrxR1 inhibitor 34% and TrxR1 substrate 1%.
C#CCOCCOCCOCCNc1nc(N2CCN(C(=O)C([C@@H](C)CC)n3cc(C(N)COC(=O)C(F)(F)F)nn3)CC2)nc(N2CCN(C(=O)[C@H](CCCCN)n3cc(C(N)[C@H](C)CC)nn3)CC2)n1 (stereo partly specified) was read as PI4K2A block -2, rTrxR1 inhibitor 50µM* and TrxR1 substrate 5%.
For COc1cc(OC)cc(C(=O)c2c(C)c(C#N)c3ccccn23)c1 the results were GALK inhibitor 1%, PI4K2A block 4, rTrxR1 inhibitor 13% and TrxR1 substrate -5%.
`Cc1cc2n(n1)CCCN2C(=O)Nc1ccc(F)c(Cl)c1` gave PI4K2A block -1, rTrxR1 inhibitor 7% and TrxR1 substrate 1%.

Bioassay records deposited in PubChem by National Center for Advancing Translational Sciences (NCATS).
